For experiment [1], the system named is TRPC4 beta (transient receptor potential cation channel C4), mouse. Briefly: activators of mouse TRPC4 channel, confirmation, cell-based, Fluo4 calcium, HEK293 TRPC4beta/mu-opioid, duplicates, 10 µM (AID 2426;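 active means fluorescence ratio normalized to control raised more than 50% in primary screen plus both repeat runs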). The following applies: Fluo4 calcium fluorescence, at 10 µM; hits give high values.
Experiment [2] concerns transient receptor potential cation channel C4 beta (TRPC4), mouse. Briefly: activators of mouse TRPC4 channel, confirmation, cell-based, second round, Fluo4, HEK293 TRPC4beta/mu-opioid, 1 µM (AID 2461;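 active means primary screen active and over 50% activation in each of two duplicate runs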). The following applies: Fluo4 calcium fluorescence, at 1 µM; hits give high values.
For experiment [3], the system named is TRPC4 (transient receptor potential cation channel C4 beta), mouse. The experiment is described as follows: positive allosteric modulators of mouse TRPC4, confirmation, cell-based, second round, Fluo-4, HEK293 TRPC4beta/mu-opioid, 1 µM (AID 2554;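 active means primary screen hit whose fluorescence ratio, in both repeats, exceeds the weak agonist control mean by 3 SD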). The following applies: DAMGO EC20, Fluo-4 calcium flux, at 1 µM; hits give high values. In general terms: A change in cytosolic calcium serves as a functional read-out for many receptors and channels.

Experiment [4] deals with TRPC4 beta (transient receptor potential cation channel C4), mouse. Briefly: positive allosteric modulators of mouse TRPC4, confirmation, cell-based, Fluo-4, HEK293 TRPC4beta/mu-opioid (AID 2555;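 active means primary screen hit whose calcium fluorescence ratio, in both repeats, exceeds the weak agonist control mean by 3 SD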). The following applies: DAMGO EC20, Fluo-4 calcium flux, at 10 µM; hits give high values.
In experiment [5] the target is Short transient receptor potential channel 4 (Mus musculus) (UniProt Q9QUQ5). Briefly: inhibitors of mouse TRPC4 channel, confirmation, cell-based, Fluo4, HEK293 TRPC4beta/mu-opioid (AID 2636). The following applies: DAMGO, Fluo4 calcium flux, at 10 µM; hits give high values.
Sequence of Short transient receptor potential channel 4 (Mus musculus) (Q9QUQ5 whole entry, looked up): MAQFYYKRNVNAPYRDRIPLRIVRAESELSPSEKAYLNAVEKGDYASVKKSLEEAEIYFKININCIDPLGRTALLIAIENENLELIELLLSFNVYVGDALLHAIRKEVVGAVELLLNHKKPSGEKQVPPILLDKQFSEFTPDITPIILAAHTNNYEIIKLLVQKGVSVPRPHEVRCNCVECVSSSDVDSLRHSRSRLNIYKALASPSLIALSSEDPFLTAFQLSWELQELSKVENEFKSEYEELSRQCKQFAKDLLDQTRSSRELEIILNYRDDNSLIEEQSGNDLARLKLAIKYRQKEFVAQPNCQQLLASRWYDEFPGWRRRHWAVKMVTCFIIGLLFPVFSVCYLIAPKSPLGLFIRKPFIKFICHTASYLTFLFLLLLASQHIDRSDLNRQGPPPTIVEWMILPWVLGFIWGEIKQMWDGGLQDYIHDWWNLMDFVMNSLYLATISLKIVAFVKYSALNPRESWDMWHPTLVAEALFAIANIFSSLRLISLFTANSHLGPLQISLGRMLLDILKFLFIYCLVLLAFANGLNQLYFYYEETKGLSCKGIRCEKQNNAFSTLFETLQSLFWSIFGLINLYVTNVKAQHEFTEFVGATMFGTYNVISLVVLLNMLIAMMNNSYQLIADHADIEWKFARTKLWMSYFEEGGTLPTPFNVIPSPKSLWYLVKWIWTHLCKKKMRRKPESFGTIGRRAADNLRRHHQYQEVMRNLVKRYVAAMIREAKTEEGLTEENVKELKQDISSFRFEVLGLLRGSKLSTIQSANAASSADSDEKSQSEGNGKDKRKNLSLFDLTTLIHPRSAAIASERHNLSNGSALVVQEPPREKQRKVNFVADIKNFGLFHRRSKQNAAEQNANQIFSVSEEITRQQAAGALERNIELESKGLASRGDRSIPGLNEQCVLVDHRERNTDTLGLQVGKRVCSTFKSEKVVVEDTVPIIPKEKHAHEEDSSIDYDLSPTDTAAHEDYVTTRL
Experiment [6] shares this target. The experiment is described as follows: inhibitors of mouse TRPC4 channel, confirmation, cell-based, second round, Fluo4, HEK293 TRPC4beta/mu-opioid, 1 µM (AID 2637;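 active means calcium signal ratio cut to more than 3 SD under the fully stimulated control mean yet still positive, in both repeats and the primary screen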). The following applies: Fluo4 calcium flux, DAMGO, at 1 µM; hits give high values.
Experiment [7] has the same target. Briefly: mouse TRPC4 channel activators, dose response, cell-based, HEK293 TRPC4/mu-opioid, Fluo-4 calcium (AID 434937;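 active means primary screen activator hit with a dose response curve and TRPC4 channel activation at any tested dose; inactive means no activation, no dose response, or not a primary hit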).
The target is the same in experiment [8]. Briefly: TRPC4 positive allosteric modulators, dose response, cell-based, HEK293 TRPC4/mu-opioid, Fluo-4 calcium, EC20 DAMGO (AID 434941;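 active means earlier screen potentiator hit that boosts the TRPC4 ion channel at some dose, with a dose response; inactive means no potentiation, no dose response, or not a prior hit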;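 further: calcium entry triggered by an EC20 dose of DAMGO at the co-expressed mu-opioid receptor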).
Experiment [9] has the same target. The experiment is described as follows: mouse TRPC4 channel inhibitors, dose response, cell-based, HEK293 TRPC4/mu-opioid, Fluo-4 calcium (AID 434942;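 active means primary screen inhibitor hit that blocks the TRPC4 channel at some tested dose, yielding a dose curve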).
Experiment [10] has as its target Short transient receptor potential channel 6 (Mus musculus) (UniProt Q61143). Briefly: inhibition of mouse TRPC6 channel, confirmation, selectivity assay for TRPC4 inhibitor project, cell-based, HEK293, membrane potential dye, duplicate (AID 434948;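 active means active in primary screen and both duplicates, each dropping signal beyond three positive-control SD with fluorescence still positive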). The following applies: HEK293 TRPC6, membrane potential dye fluorescence, at 10 µM, stimulated with maximal-effect acetylcholine; hits give high values.

Experiment [11] has the same target. The experiment is described as follows: activation of mouse TRPC6 channel, confirmation, selectivity assay for TRPC4 activator project, cell-based, HEK293, membrane potential dye, duplicate (AID 434950;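 active means membrane potential signal rise above negative control mean plus 3 SD in both duplicates, also active in the earlier TRPC4 screen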). The following applies: HEK293 TRPC6, membrane potential fluorescence, at 10 µM; hits give high values.
Experiment [12] shares this target. Briefly: TRPC6 potentiation by TRPC4 potentiator hits, confirmation, selectivity assay for TRPC4 potentiator project, HEK293 cells, membrane potential dye, duplicate (AID 434952;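 active means compound raising the membrane signal above positive-control mean plus 3 SD in both repeats, and a primary screen hit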). The following applies: HEK293 TRPC6, membrane potential dye fluorescence, at 10 µM, maximal acetylcholine added after compound; hits give high values.
Experiment [13] addresses Short transient receptor potential channel 4 (Mus musculus) (UniProt Q9QUQ5). Briefly: calcium flux activators in TRPC4/5HT1a cells, counter-screen for TRPC4 activator project, cell-based, second counter screen, HEK293 TRPC4/5HT1a, Fluo-4 (AID 434977;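 active means calcium signal rise above buffer-control mean plus 5 SD in both duplicates, and also a hit in the primary screen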). The following applies: Fluo-4 calcium flux, at 10 µM; hits give high values.
Experiment [14] can be described thus: calcium flux inhibitors in TRPC4/5HT1a cells, confirmation, counter-screen for TRPC4 inhibitor project, cell-based, second counter screen, HEK293 TRPC4/5HT1a, Fluo-4 (AID 434978;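 active means primary screen active whose calcium signal fell more than 3 SD beyond the full-serotonin control mean in both duplicate plates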;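 further: serotonin given first at submaximal then at maximal dose after compound preincubation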). The following applies: Fluo-4 calcium flux, at 10 µM, serotonin added to trigger calcium flux; hits give high values.
In experiment [15] the test system is TRPC4 (mouse), co-expressed with 5HT1a in HEK293. The experiment is described as follows: calcium flux potentiators in TRPC4/5HT1a cells, confirmation, counter-screen for TRPC4 potentiator project, cell-based, second counter screen, HEK293 TRPC4/5HT1a, Fluo-4 (AID 434979;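 active means signal rise over 3 SD above mean of control wells given weak agonist, in both repeats and first screen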). The following applies: Fluo-4 calcium flux, at 10 µM, serotonin added at its EC20 dose; hits give high values.

The nature of experiment [16]: calcium flux activation in mu-opioid HEK293 cells, confirmation, counter-screen for TRPC4 activator project, cell-based, HEK293 mu-opioid receptor line (AID 449723;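 active means hit in primary screen, with calcium signal over 5 SD above buffer well mean in both duplicates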;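 further: counter screen cells carry the mu-opioid receptor alone and lack TRPC4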). The following applies: Fluo-4 calcium fluorescence, at 10 µM; hits give high values.
The nature of experiment [17]: calcium flux enhancement in mu-opioid HEK293 cells, confirmation, counter-screen for TRPC4 allosteric potentiator project, cell-based, HEK293 mu-opioid receptor line (AID 449724;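 active means calcium signal rise more than 3 SD above the low-dose agonist control mean, in both duplicate plates and the primary screen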;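 further: HEK293 cells carrying mu-opioid receptor only with no TRPC4 channel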). The following applies: Fluo-4 calcium flux, at 10 µM, compound added before EC20 DAMGO stimulus; hits give high values.

For part of these data: Results with a measured potency or affinity are listed apart. Activity calls are given as the source filed them.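 How the source made its calls, unless noted: active means calcium signal cut by more than 3 SD below the full-agonist control yet still positive, in both repeats and the earlier primary screen; inactive means the rest.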

Data on 15 molecules can be found in PubChem BioAssay.

Sequence of Short transient receptor potential channel 6 (Mus musculus) (Q61143 whole entry, looked up): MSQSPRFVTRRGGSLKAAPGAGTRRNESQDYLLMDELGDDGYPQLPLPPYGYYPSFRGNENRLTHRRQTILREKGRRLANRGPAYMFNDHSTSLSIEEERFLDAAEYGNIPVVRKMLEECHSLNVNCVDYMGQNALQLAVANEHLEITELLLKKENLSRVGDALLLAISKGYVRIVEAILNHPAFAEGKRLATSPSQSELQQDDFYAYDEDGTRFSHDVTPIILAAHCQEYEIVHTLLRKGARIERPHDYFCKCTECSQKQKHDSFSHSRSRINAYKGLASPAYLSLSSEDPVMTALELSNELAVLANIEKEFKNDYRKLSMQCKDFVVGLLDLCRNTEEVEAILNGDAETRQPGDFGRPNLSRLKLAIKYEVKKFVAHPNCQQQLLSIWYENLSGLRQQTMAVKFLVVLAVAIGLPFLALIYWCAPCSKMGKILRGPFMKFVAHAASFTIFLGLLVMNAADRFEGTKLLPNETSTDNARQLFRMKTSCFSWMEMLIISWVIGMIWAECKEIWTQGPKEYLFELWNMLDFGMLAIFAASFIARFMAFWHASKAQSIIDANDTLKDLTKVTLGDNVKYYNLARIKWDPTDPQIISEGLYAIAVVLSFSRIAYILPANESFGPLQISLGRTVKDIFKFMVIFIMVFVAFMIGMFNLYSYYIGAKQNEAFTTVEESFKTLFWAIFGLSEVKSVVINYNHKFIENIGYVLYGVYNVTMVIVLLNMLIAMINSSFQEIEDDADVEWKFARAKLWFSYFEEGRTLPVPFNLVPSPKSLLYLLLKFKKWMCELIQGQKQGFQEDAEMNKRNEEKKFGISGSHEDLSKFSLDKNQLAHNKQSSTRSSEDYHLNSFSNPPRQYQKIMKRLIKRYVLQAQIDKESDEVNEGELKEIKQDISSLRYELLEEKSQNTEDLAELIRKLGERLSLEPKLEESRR

On to `CCOC(=O)c1c(-c2ccc(OC)cc2)oc2ccc(O)cc12`, for which the result in experiment [1], in experiment [2], in experiment [3], in experiment [4], in experiment [5] and in experiment [6] was inactive. Moreover, the outcome in [7], in experiment [8], in experiment [9], in [10], in experiment [11] and in experiment [12] was inactive. Besides, the outcome in experiment [13], in [14], in [15], in [16] and in experiment [17] was inactive.
`Cc1cc(C(C)(C)C)cc(S(=O)(=O)Nc2cccc(C(=O)O)c2)c1C`: the outcome in experiment [1], in [2], in [3], in experiment [5], in experiment [6] and in experiment [7] was inactive. Further, the result in experiment [8], in [9], in experiment [10], in experiment [11], in [12] and in experiment [13] was inactive. Further, the outcome in [14], in [16] and in experiment [17] was inactive. The figures for the potentiation in experiment [4] and in [15] were 9% (active) and 19% (active), respectively.
For the molecule `COc1cccc(NC(=O)COc2c(F)c(F)c(C(F)(F)F)c(F)c2F)c1`, the outcome in experiment [1], in experiment [2], in experiment [3], in experiment [4], in experiment [5] and in experiment [6] was inactive. Further, the result in experiment [7], in [8], in [9], in experiment [10], in experiment [11] and in experiment [12] was inactive. The outcome in experiment [13], in experiment [14], in [15], in experiment [16] and in [17] was inactive.
Regarding `Cc1cc(C)c(C(=O)c2ccc(C(=O)N3CCCCC3)cc2)c(C)c1`, the result in [1], in [2], in experiment [3], in experiment [4], in experiment [5] and in [6] was inactive. The result in [7], in experiment [8], in experiment [9], in experiment [10], in [11] and in experiment [12] was inactive. In addition, the result in [13], in [14], in experiment [15], in experiment [16] and in [17] was inactive.
Turning to `CCc1cc2c3c(c(=O)oc2cc1OCC(=O)OC)CCCC3`, the result in [1], in experiment [2], in [3], in experiment [4], in [5] and in [6] was inactive. Besides, the result in experiment [7], in experiment [8], in experiment [9], in experiment [10], in experiment [11] and in experiment [12] was inactive. In addition, the result in [13], in [14], in experiment [15], in experiment [16] and in experiment [17] was inactive.
Turning to `CC(C)C(=O)N1CCN(c2ccccc2NC(=O)c2ccco2)CC1`, the result in experiment [1], in experiment [2], in [3], in experiment [4], in [6] and in experiment [7] was inactive. In addition, the outcome in experiment [8], in [9], in experiment [10], in experiment [11], in experiment [12] and in experiment [13] was inactive. Further, the outcome in experiment [14], in experiment [15], in experiment [16] and in experiment [17] was inactive. Moreover, the inhibition (in general, the share of the control response that was lost under treatment) in [5] is 84% (active).
`COc1ccc(C(=O)NNC(=O)CN2CCC(n3nnc4cc(C)ccc43)CC2)cc1`: the result in [1], in [2], in experiment [5], in experiment [6], in experiment [7] and in experiment [8] was inactive. Further, the outcome in experiment [9], in [10], in [11], in [12], in experiment [13] and in experiment [14] was inactive. Further, the result in [15], in experiment [16] and in experiment [17] was inactive. Further, the figures for the potentiation in [3] and in experiment [4] were 15% (active) and 28% (active), respectively.
On to `Oc1cccc(C(=S)N2CCN(Cc3ccccc3)CC2)c1`, for which the outcome in experiment [1], in [2], in experiment [3], in [4], in experiment [5] and in experiment [6] was inactive. Also, the outcome in experiment [7], in experiment [8], in experiment [9], in experiment [10], in experiment [11] and in experiment [12] was inactive. Moreover, the result in experiment [13], in experiment [14], in experiment [15], in [16] and in [17] was inactive.
As to `CCC(=O)Nc1cc(ON=C(C)C)cc([N+](=O)[O-])c1`, the outcome in experiment [1], in experiment [2], in experiment [3], in experiment [4], in experiment [5] and in experiment [6] was inactive. Further, the result in experiment [7], in experiment [8], in [9], in experiment [10], in experiment [11] and in experiment [12] was inactive. Further, the result in experiment [13], in experiment [14], in experiment [15], in experiment [16] and in experiment [17] was inactive.
On to `Cc1ccc(NS(=O)(=O)c2ccc(NS(=O)(=O)c3cccs3)cc2)cc1`, for which the result in [1], in experiment [2], in [3], in [4], in experiment [5] and in [6] was inactive. In addition, the outcome in experiment [7], in experiment [8], in experiment [9], in [10], in [11] and in [12] was inactive. Also, the outcome in experiment [13], in experiment [14], in experiment [16] and in [17] was inactive. For the same molecule, the potentiation in [15] is 15% (active).
As for `O=C1CC(NS(=O)(=O)c2cccs2)CN1c1ccccc1` (stereo not given), the result in experiment [1], in experiment [2], in experiment [3], in experiment [5], in [6] and in experiment [7] was inactive. In addition, the result in [8], in experiment [9], in experiment [10], in [11], in [12] and in [13] was inactive. The outcome in [14], in experiment [16] and in [17] was inactive. The potentiation in [4] was 14% (active); in experiment [15] it was 29.8% (active).
On to `CCOc1cc(/C=C2\CN(CC)C/C(=C\c3ccc(O)c(OCC)c3)C2=O)ccc1O`, for which the result in experiment [1], in experiment [2], in experiment [3], in experiment [4], in experiment [5] and in experiment [6] was inactive. Moreover, the outcome in experiment [7], in experiment [8], in experiment [9], in [10], in [11] and in experiment [12] was inactive. The result in experiment [13], in experiment [14], in [15], in [16] and in experiment [17] was inactive.
For `CC(C)C(=O)N1CCN(c2nc(-c3ccccc3)c3c(c2C#N)CCCC3)CC1`, the outcome in [1], in experiment [2], in experiment [3], in experiment [5], in [6] and in experiment [7] was inactive. Further, the result in experiment [8], in experiment [9], in experiment [10], in experiment [11], in experiment [12] and in [13] was inactive. Besides, the result in experiment [14], in experiment [16] and in experiment [17] was inactive. For the same molecule, the potentiation was 26% (active) in experiment [4] and 29.4% (active) in [15].
Take `COc1ccc(OC)c(NC(=O)COC(=O)Cc2ccc(-c3ccccc3)cc2)c1`: the outcome in [1], in [2], in experiment [3], in experiment [4], in [5] and in experiment [6] was inactive. For the same molecule, the outcome in [7], in experiment [8], in experiment [9], in experiment [10], in experiment [11] and in experiment [12] was inactive. The result in experiment [13], in experiment [14], in experiment [16] and in experiment [17] was inactive. Moreover, in experiment [15], the potentiation is 31.8% (active).
With `O=C(c1ccc([N+](=O)[O-])s1)N1CCCc2ccccc21`, the result in experiment [1], in experiment [2], in experiment [3], in experiment [4], in experiment [5] and in [6] was inactive. Moreover, the result in experiment [7], in experiment [8], in experiment [9], in experiment [10], in experiment [11] and in experiment [12] was inactive. For the same molecule, the result in experiment [13], in experiment [14], in experiment [15], in [16] and in experiment [17] was inactive.
